IMPase Li inh: qHTS Assay for Identifying the Cell-Membrane Permeable IMPase Inhibitors: Potentiation with Lithium | CHO-M1 cells, IP1 TR-FRET (IP-One), carbachol + lithium | Potency, µM (highest dose often 59.4 µM), hits mostly inhibitors | actives 0.35% (n = 210,000); active = well fitted curve in the direction sought with a large enough effect; inconclusive = small, poorly fitted or top-dose-only effect, or another doubt; inactive = no such curve, though single readings can be large; an effect the other way counts as inactive or inconclusive;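 also: IP1 builds up when IMPase is blocked and the TR-FRET signal falls; nearly all actives have a fitted effect of over 50% in size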
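Lithium-sensitised IP1 accumulation assay; M1-expressing CHO cells treated 30 min at 37C with compound. Competitive antibody detection by time-resolved FRET followed a 10 min room-temperature lysis step.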
ALDH1A1 block: qHTS Assay for Inhibitors of Aldehyde Dehydrogenase 1 (ALDH1A1) | Aldehyde dehydrogenase 1A1 (Homo sapiens), P00352 | Purified ALDH1A1, NADH fluorescence, propionaldehyde substrate | actives 7.3% (n = 220,000) | Potency, µM (series often up to 75.3 µM), most hits filed as inhibitors
Target sequence (P00352 whole entry, looked up): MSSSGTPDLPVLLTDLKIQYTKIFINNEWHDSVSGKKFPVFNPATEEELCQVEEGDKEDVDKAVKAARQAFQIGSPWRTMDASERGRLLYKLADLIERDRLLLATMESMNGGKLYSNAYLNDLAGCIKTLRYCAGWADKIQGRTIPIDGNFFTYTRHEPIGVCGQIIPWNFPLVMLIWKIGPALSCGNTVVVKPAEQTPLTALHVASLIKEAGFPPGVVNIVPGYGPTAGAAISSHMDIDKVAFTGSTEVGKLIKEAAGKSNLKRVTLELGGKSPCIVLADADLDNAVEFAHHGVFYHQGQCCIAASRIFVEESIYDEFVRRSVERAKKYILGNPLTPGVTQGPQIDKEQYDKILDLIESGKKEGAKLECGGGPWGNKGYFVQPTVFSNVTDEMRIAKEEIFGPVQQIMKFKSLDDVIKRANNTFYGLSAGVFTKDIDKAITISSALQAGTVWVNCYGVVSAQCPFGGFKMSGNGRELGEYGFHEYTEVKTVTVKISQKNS
KinaseGlo FLuc: Counterscreen for Luciferase (Kinase-Glo TM) Inhibition. Luciferin 4-monooxygenase (Photuris pensylvanica), Q27757. Kinase-Glo luciferase, ATP luminescence, 8 min. Potency, µM (titrated, usually from 38.3 µM), actives largely listed as inhibitors. actives 0.28% (n = 200,000). AID 1379, 2008; active = well fitted curve in the direction sought with a large enough effect; inconclusive = small, poorly fitted or top-dose-only effect, or another doubt; inactive = no such curve, though single readings can be large; an effect the other way counts as inactive or inconclusive; also: nearly all actives have a fitted effect of over 60% in size
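Recombinant Kinase-Glo luciferase, 10 uM ATP (linear range), luciferin; imidazole pH 7.2 / KCl / MgCl2 / Tween / BSA buffer; 8 min RT; luminescence.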
HPGD block: qHTS Assay for Inhibitors of HPGD (15-Hydroxyprostaglandin Dehydrogenase) | purified HPGD, NADH fluorescence kinetic, PGE2 substrate | actives 4.3% (n = 150,000) | Potency, µM, usual class: inhibitors
Target sequence (P15428 whole entry, looked up): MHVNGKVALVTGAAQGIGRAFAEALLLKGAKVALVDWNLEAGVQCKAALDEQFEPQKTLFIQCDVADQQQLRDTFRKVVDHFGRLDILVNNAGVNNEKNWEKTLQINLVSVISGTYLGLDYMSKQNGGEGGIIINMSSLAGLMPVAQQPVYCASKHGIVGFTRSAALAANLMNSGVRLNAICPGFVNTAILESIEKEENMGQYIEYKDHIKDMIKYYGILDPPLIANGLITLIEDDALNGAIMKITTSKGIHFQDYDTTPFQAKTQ
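20 nM HPGD preincubated 15 min at room temperature with compound in 50 mM Tris-HCl pH 8, 0.01% Tween 20. Started with 1 mM NAD+ and 30 uM prostaglandin E2; NADH fluorescence (360/450 nm) read 5 times over 30-s intervals, last minus first.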
Lamin A splicing: qHTS Assay for Modulators of Lamin A Splicing. HeLa LMNA splicing GFP/RFP minigene ratio, 48 h. Potency, µM (doses to about 46.1 µM), actives largely listed as inhibitors. actives 0.01% (n = 200,000); active = well fitted inhibition curve with a large enough effect in the signal ratio, with a control signal flat, not every such curve was filed as active; inconclusive = small, poorly fitted or top-dose-only effect, or effect the other way, or a change in a side signal; the % refers to the signal ratio
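Read-out is the ratio of GFP to DsRed2 object intensity, acquired by 488 nm laser-scanning cytometry on HeLa lamin A-EGFP minigene reporter cells. Compound incubation 48 hrs at 37 °C in Opti-MEM with 2% FBS; DMSO 0.5% final.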
Large screens that a line does not name were inactive. Rows were chosen to be rich in hits. Some 9% of all compounds tested hit in one or more screens of this group. Unless noted, calls follow the shape of the dose curve; as a rule, active = well fitted inhibition curve with a large enough effect (not every such curve was filed as active); inconclusive = small, poorly fitted or top-dose-only effect, or another doubt; inactive = no such curve, though single readings can be large or run the other way.

O=C(O/N=C1\CCS(=O)(=O)c2sccc21)c1ccc(F)cc1	none (no result: HPGD block)
CN(Cc1ccccc1)C(=O)CSc1nc2ccsc2c(=O)n1-c1ccc(F)cc1	none (no result: IMPase Li inh, ALDH1A1 block, KinaseGlo FLuc, HPGD block)
Cc1ccc(NC(=S)Nc2cccc3cnccc23)c(C)c1	ALDH1A1 block 18µM, Lamin A splicing inconclusive (no result: HPGD block)
CCCCCCCCCCCCC/C=C/[C@@H](O)[C@H](CO)NCCCCCCCC	none (no result: Lamin A splicing)
COc1ccccc1C1C2=C(CC(C)(C)CC2=O)Nc2nnnn21 (stereo not drawn)	ALDH1A1 block 25µM
COC(=O)CN1C(=O)C(O)(CC(=O)c2cccc(Br)c2)c2ccccc21 (stereo not drawn)	ALDH1A1 block 0.56µM
Cc1ccc(O)c(C(=O)c2cnc3c(c2)COc2ccc(C)cc2-3)c1	HPGD block 18µM, Lamin A splicing inconclusive
O=C(c1ccc(C#CC2(O)CCCCC2)cc1)N1CCN(Cc2ccccc2)CC1	Lamin A splicing inconclusive
COc1ccc(C(=O)N[C@H](C(=O)OCC(=O)NC(=O)c2cccn2C)C(C)C)cc1	none
CC(=O)Nc1ccc(S(=O)(=O)Nc2ccc(S(=O)(=O)N3CCCCCC3)cc2)cc1	ALDH1A1 block 3.98µM
COc1ccc(S(=O)(=O)NCC(=O)Nc2cccc(C)c2C)cc1OC	none (no result: HPGD block, Lamin A splicing)
O=S(=O)(Nc1ccc(N2CCCCC2)cc1)c1cccs1	HPGD block 25µM, Lamin A splicing inconclusive
CCC(=O)NC(=S)Nc1ccc(N2CCN(C(=O)c3ccc(Cl)cc3)CC2)cc1	ALDH1A1 block inconclusive (no result: HPGD block, Lamin A splicing)
COc1cccc([C@@H]2Oc3ccc(Br)cc3C(=O)[C@H]2OC(=O)N[C@H](C)C2CCCCC2)c1	none (no result: Lamin A splicing)
CCOc1ccccc1NC(=O)COn1nnc2ccc(Cl)cc21	ALDH1A1 block 16µM, HPGD block inconclusive
CO[C@@H]1C[C@H](O[C@H]2[C@@H](C)[C@H](O[C@@H]3O[C@@H](C)C[C@@H](N(C)C)[C@@H]3OC(C)=O)[C@H](C)C[C@]3(CO3)C(=O)[C@H](C)[C@H](OC(C)=O)[C@H](C)[C@H](C)OC(=O)[C@@H]2C)O[C@H](C)[C@@H]1OC(C)=O	Lamin A splicing inconclusive
CCSc1cnn(-c2ccccc2)c(=O)c1SCC	IMPase Li inh 10µM, ALDH1A1 block inconclusive
C=CCNC(=O)c1ccc(N(C)S(=O)(=O)c2ccc(OC)cc2)cc1	ALDH1A1 block inconclusive, HPGD block 2.8µM
CC(C)COC(=O)/C(C#N)=C/c1c[nH]c2ccccc12	ALDH1A1 block inconclusive
CN(CC(=O)O)Cc1c(O)c(Cl)cc(Cl)c1Cl	none (no result: Lamin A splicing)
COc1ccccc1NC1SC(=O)N(c2ccccc2)C1=O (stereo not drawn)	ALDH1A1 block 5µM, Lamin A splicing inconclusive
COc1ccc(C(=O)N2CCC[C@@]3(CCN(c4ccccn4)C3)C2)cc1	none (no result: Lamin A splicing)
CC(C(=O)NN=C(c1ccccc1)c1ccccc1)N1CCOCC1 (stereo not drawn)	none (no result: HPGD block, Lamin A splicing)
CCOC(=O)c1nnn(-c2nonc2N)c1CN(CC)CC	none
Cc1ccc(NC(=S)N/N=C/c2ccc([N+](=O)[O-])s2)cc1	ALDH1A1 block 11µM, HPGD block inconclusive, Lamin A splicing inconclusive
Cc1c(N/C(=N/S(=O)(=O)c2ccc(Cl)cc2)c2ccccc2)c(=O)n(-c2ccccc2)n1C	Lamin A splicing inconclusive
CCSc1ccccc1C(=O)NCc1ccc2c(c1)OCO2	ALDH1A1 block inconclusive, HPGD block 1.4µM
CC(=O)Nc1ccc(NC(=O)Cn2c(CC(=O)N3CCCC3)nc3ccccc32)cc1	none
CCOc1cc(/C=N/NC(=O)COc2cccc(C)c2)ccc1OC(=O)c1cccs1	none
CCOC(=O)C1CCCN(C/C(O)=C(\C#N)c2nc(-c3ccccc3)cs2)C1 (stereo not drawn)	ALDH1A1 block 32µM
CC1(C)CC(=O)C(CC2=C(O)CC(C)(C)CC2=O)=C(O)C1	ALDH1A1 block 8.9µM
COc1ccccc1CN1CCCC2(CCN(C(=O)c3cnccn3)CC2)C1	none (no result: Lamin A splicing)
COc1ccc(CCN(C)CCCOc2ccc(S(=O)(=O)c3[nH]c4ccccc4c3C(C)C)cc2)cc1OC	none (no result: Lamin A splicing)
C=CCN(CC=C)C(=S)NC(=O)c1ccc(OC)cc1	ALDH1A1 block 15µM, Lamin A splicing inconclusive (no result: HPGD block)
COc1ccc(-n2nc3c(c2NC(=O)C24CC5CC(CC(C5)C2)C4)CS(=O)C3)cc1 (stereo not drawn)	ALDH1A1 block 2.8µM
O=C(CN1CCN(c2ccccn2)CC1)Nc1ccc(Oc2ccccc2)cc1	ALDH1A1 block 25.1µM
O=C(NN1C(=O)/C(=C\c2ccc(O)c([N+](=O)[O-])c2)SC1=S)c1ccccc1Cl	ALDH1A1 block 14µM (no result: IMPase Li inh, KinaseGlo FLuc, HPGD block, Lamin A splicing)
Cc1cc(Cl)ccc1OCC(=O)NC1CCCC1	HPGD block 14µM, Lamin A splicing inconclusive
COc1ccc2c(c1)c1nnc(SC)nc1n2C	Lamin A splicing inconclusive
Cc1ccc(S(=O)(=O)c2cn(Cc3cccc(F)c3)c3cc(N4CCCC4)c(F)cc3c2=O)cc1	none (no result: IMPase Li inh, ALDH1A1 block, KinaseGlo FLuc, HPGD block)
Fc1ccc(Nc2ccnc(-c3ccoc3)n2)cc1	ALDH1A1 block 31.6µM, Lamin A splicing inconclusive (no result: KinaseGlo FLuc, HPGD block)
CCC1=C2CC[C@H]3C(=O)N(C)C(=O)[C@H]3[C@H]2[C@@]2(C)C(=O)N(CC(=O)OC)C(=O)N2C1=O	none (no result: Lamin A splicing)
O=C1CSc2ccc(C(=O)Nc3cccc(S(=O)(=O)Nc4ccc(Br)cc4)c3)cc2N1	ALDH1A1 block 10µM, Lamin A splicing inconclusive (no result: HPGD block)
CCc1ccc2[nH]c(=O)c(C(c3nnnn3CC3CCCO3)N3CCCc4ccccc43)cc2c1 (stereo not drawn)	ALDH1A1 block 7.9µM
CC(=O)OCC(=O)[C@@]1(O)CCC2C3CCC4=CC(=O)CC[C@]4(C)C3C(O)C[C@]21C (stereo partly drawn)	none (no result: Lamin A splicing)
Cc1cccc(NS(=O)(=O)c2cccs2)c1	HPGD block 28µM
O=C(COc1ccc(Cl)cc1)N1CCCCC1	HPGD block 25µM
COc1cccc(Cn2c(=O)cnc3cnc(N(C)C)nc32)c1	ALDH1A1 block inconclusive (no result: KinaseGlo FLuc, HPGD block)
O=C(COc1ccc(Br)cc1Br)NC1CCCC1	none (no result: HPGD block, Lamin A splicing)
COc1cccc2c1C(=O)c1c(O)c3c(c(O)c1C2=O)C[C@@](O)(C(=O)CO)C[C@@H]3O[C@H]1C[C@H](N)[C@H](O)[C@H](C)O1	ALDH1A1 block inconclusive, Lamin A splicing inconclusive
N=c1scc(-c2ccccc2)n1/N=C/c1ccco1	ALDH1A1 block 22µM
O=C(CCN1CCCCCC1)Nc1ccc2c(c1)OCCO2	ALDH1A1 block inconclusive (no result: HPGD block, Lamin A splicing)
CC(=O)c1cc(C#N)c(SCC(=O)OC(C)(C)C)nc1C	ALDH1A1 block 6.3µM
c1ccc(Cc2nn3c(Cn4nnc5ccccc54)nnc3s2)cc1	ALDH1A1 block 25µM, HPGD block 20µM
CCOC(=O)c1cnc2c(cnn2CC)c1NN=C(C)C	HPGD block inconclusive, Lamin A splicing inconclusive
O=C(Cn1nc(Cl)nc1Cl)c1ccc2c(c1)OCCO2	ALDH1A1 block 1.1µM

Screening data (PubChem BioAssay)
